Shown are actives, neighbours in structure and some others; about 2.6% of the full set was active somewhere.
TWEAK Fn14 block – blocks TWEAK-Fn14 interaction in a reporter cell assay; inhibition, % at 10 µM; TWEAK-stimulated Fn14 reporter cells, luciferase luminescence, 8 h; hit rate 2% among 360,000; in the data active means inhibition above about 50%
TROY NFkB inh – blocks TROY-dependent signaling in reporter cells | AID 1347056 | inhibition, % at 10 µM | Q293 LMP1-TROYcd NF-kB luciferase reporter, 4 h | hit rate 0.98% among 360,000;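 active means compounds whose plate-normalised and pattern-corrected inhibition of the luciferase reporter signal at the single screening dose is 50% or more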
LMP1 NFkB inh – Epstein-Barr LMP1 NF-kappaB reporter inhibition | LMP1-induced NF-kappaB luciferase reporter cells, luminescence | inhibition, % at 12.5 µM | hit rate 0.69% among 350,000 | AID 504558; in the data active means inhibition above about 41%
LGR2 inh – Drosophila LGR2 receptor signaling inhibition; inhibition, % at 9.99 µM; hit rate 0.35% among 380,000; HEK293 LGR2, CRE-luciferase, bursicon-stimulated, 4 h;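 active means drop in luminescence signal, shown as inhibition above about 50% in the replicate tests, limit read from the data, passing the limit was not always enough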;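 further: agonist challenge used bursicon conditioned medium at about half maximal strength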
EWS-Fli block – inhibitors of EWS/Fli oncoprotein transcriptional activity; A673 NR0B1-luciferase reporter, viability-normalised; inhibition, % at 12.6 µM; hit rate 0.67% among 350,000;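 active means mean inhibition of at least 50% after viability correction, with every replicate also passing that limit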;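 further: firefly luciferase signal divided by Alamar Blue viability fluorescence both relative to DMSO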
Numbers stand for hits; 0 = inactive; ? = inconclusive; - = no result given.

SMILES	TWEAK Fn14 block	TROY NFkB inh	LMP1 NFkB inh	LGR2 inh	EWS-Fli block
C[C@@H]1CCCCO[C@@H](CN(C)Cc2ccc3c(c2)OCO3)[C@H](C)CN([C@@H](C)CO)C(=O)c2cc(NC(=O)Nc3ccc4c(c3)OCO4)ccc2O1	-	-	-	0	0
CNC[C@@H]1OCCCC[C@@H](C)Oc2ccc(N)cc2C(=O)N([C@H](C)CO)C[C@H]1C	-	-	-	0	0
O=C(CCN1C(=O)c2ccccc2C1=O)Nc1ccc2c(c1)OCCO2	0	0	0	0	-
Cc1csc2ncnc(N3CCN(C(=S)Nc4ccc(F)cc4F)CC3)c12	54	90	-	0	0
O=C(Nc1ccccn1)c1ccc(Cl)c(S(=O)(=O)N2CCc3ccccc32)c1	56.3	0	0	0	0
COc1ccc(-c2nnc3sc(CN4C(=O)c5ccccc5C4=O)nn23)cc1	93	0	0	-	-
CC(C)CC#Cc1cnc2c(c1)C(=O)N([C@H](C)CO)C[C@@H](C)[C@H](CN(C)C(=O)Cc1ccccc1)O2	-	-	-	0	0
Cc1nc2ccccn2c1C(=O)Nc1ccc2c(c1)OCCO2	85	67	0	-	-
CCCc1cn(CC[C@H]2CC[C@H](NC(=O)Cc3cccnc3)[C@@H](CO)O2)nn1	-	-	-	0	0
O=C(Nc1ccc(N2CCN(C(=O)c3ccc(Cl)cc3)CC2)cc1)c1ccc2c(c1)OCCO2	92	70	0	0	-
c1ccc(-c2ncc3c(ccc4ccccc43)n2)cc1	84	51	0	81	-
C[C@@H]1CN([C@H](C)CO)C(=O)c2cc(NC(=O)CCN3CCOCC3)ccc2O[C@H]1CN(C)S(=O)(=O)c1ccc(F)cc1	-	-	-	0	0
COc1ccc(/C=N/NC(=O)COc2ccccc2-c2ccccc2)cc1	0	0	74	0	-
C[C@@H]1CN([C@@H](C)CO)S(=O)(=O)c2ccc(-c3ccccc3F)cc2O[C@@H]1CN(C)C	-	-	-	0	0
Cc1cc(O)c(C=O)c2c1C(=O)Oc1c(CO)c(O)c3c(c1O2)C(O)OC3=O (stereo not drawn)	56	0	0	-	-
O=C(O)Cc1sc(Nc2ccc(Cl)cc2)nc1-c1cccs1	-	-	51	0	0
O=C(Nc1cccc(F)c1)N1CCCCN2[C@H](C1)[C@H](c1ccc(C#Cc3ccccc3)cc1)[C@@H]2CO	-	-	-	0	0
CO[C@H]1CN(C)C(=O)c2ccc(NC(=O)Nc3ccc(Cl)c(Cl)c3)cc2OC[C@H](C)NC[C@@H]1C	-	-	-	0	69.3
CC1=NN(c2nc(N)nc(/C(C#N)=C/c3ccc([N+](=O)[O-])o3)n2)C(C)(C)C1	71	0	0	0	70
Cn1c2c(c(=O)[nH]c1=O)C(c1cccc(O)c1)C1=C(N2)c2ccccc2C1=O (stereo not drawn)	0	0	46.6	0	0
COc1ccc(N(CC(=O)NCCSc2ccccn2)S(C)(=O)=O)cc1	0	0	0	0	-
Cc1ccc(-n2nc3ccc(N)cc3n2)c(C)c1	87	0	0	0	0
CN(C)c1ccc(-c2nc3cc(N)ccc3o2)cc1	74	0	0	?	65
CCCCNC(=O)O[C@@H]1C[C@H]2CCCC(=O)N3CC[C@@H](C1)[C@@H]23	0	0	0	0	0
CC(C)NC(=O)N(C)C[C@H]1Oc2ccc(NC(=O)NC3CCCCC3)cc2C(=O)N([C@H](C)CO)C[C@H]1C	-	-	-	0	0
